IMPase Li cell: membrane-permeable IMPase blocker, potentiated with lithium | CHO-M1 cells, IP1 TR-FRET (IP-One), carbachol + lithium | Potency, µM (highest dose often 59.4 µM), usual class: inhibitors | 210,000 tested, 0.35% active;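 also: IP1 builds up when IMPase is blocked and the TR-FRET signal falls; nearly all actives have a fitted effect of over 50% in size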
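Readout is a homogeneous TR-FRET IP1 immunoassay (Ex 320, Em 665 and 620), where raised cytosolic IP1 lowers signal. Cells were CHO-M1 treated 30 min at 37C with test compounds plus a little lithium; AC50 values came from Hill-equation fitting.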
Sfp inh: inhibitors of Bacillus subtilis Sfp phosphopantetheinyl transferase. Q9F4F7. 310,000 tested, 3.5% active. Biochemical Sfp PPTase activity, qHTS. AID 1490. Potency, µM, most hits filed as inhibitors;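 also: the enzyme is Sfp with the accession as filed and its product quenches rhodamine fluorescence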
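Step 1, compound plus 15 nM Sfp-PPTase, 15 min, room temperature. Step 2, add rhodamine-CoA (5 uM) and BHQ-2-YbbR (12.5 uM). Step 3, read 525/598 nm fluorescence at 0 and 30 min.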
Epigenetic reg: derepresses silenced GFP reporter in murine cells; murine LDR cells, GFP reporter derepression, 30 h; Potency, µM (series often up to 53.9 µM), hits mostly activators; 280,000 tested, 0.2% active; also: nearly all actives have a fitted effect of over 60% in size
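Reporter derepression read as number of fluorescent GFP-positive objects, 20-120 um in size, counted by laser-scanning cytometer. Mouse LDR line with an epigenetically silenced CMV-GFP locus; compound incubation 30 h, 37 C.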
KDM4E inh: inhibitors of human JMJD2E histone demethylase; B2RXH2; JMJD2E catalytic domain, FDH-coupled NADH fluorescence (FDH is formaldehyde dehydrogenase); Potency, µM (titrated, usually from 57.1 µM), usual class: inhibitors; 230,000 tested, 1.6% active; active = well fitted inhibition curve with a large enough effect, not every such curve was filed as active; inconclusive = small, poorly fitted or top-dose-only effect, or another doubt; inactive = no such curve, though single readings can be large or run the other way; also: nearly all actives have a fitted effect of over 50% in size
Target sequence (B2RXH2 1-337 limits assumed): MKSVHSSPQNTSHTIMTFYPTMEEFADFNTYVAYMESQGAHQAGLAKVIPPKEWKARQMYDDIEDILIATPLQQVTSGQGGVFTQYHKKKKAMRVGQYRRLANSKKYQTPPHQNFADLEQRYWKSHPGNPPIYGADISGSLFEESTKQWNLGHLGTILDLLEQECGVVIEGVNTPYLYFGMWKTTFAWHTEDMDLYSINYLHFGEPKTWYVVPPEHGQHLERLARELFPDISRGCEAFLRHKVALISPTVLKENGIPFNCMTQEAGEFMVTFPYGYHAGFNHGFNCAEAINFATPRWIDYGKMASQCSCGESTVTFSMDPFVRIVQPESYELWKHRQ
NPSR antagonist: blocks cAMP signaling of the human neuropeptide S receptor | AID 1461 | Potency, µM (doses to about 38.3 µM), hits mostly inhibitors | CHO-NPSR cells, cAMP TR-FRET, antagonist mode | Q6W5P4 | 220,000 tested, 1% active; also: nearly all actives have a fitted effect of over 50% in size
Target sequence (Q6W5P4 whole entry, looked up): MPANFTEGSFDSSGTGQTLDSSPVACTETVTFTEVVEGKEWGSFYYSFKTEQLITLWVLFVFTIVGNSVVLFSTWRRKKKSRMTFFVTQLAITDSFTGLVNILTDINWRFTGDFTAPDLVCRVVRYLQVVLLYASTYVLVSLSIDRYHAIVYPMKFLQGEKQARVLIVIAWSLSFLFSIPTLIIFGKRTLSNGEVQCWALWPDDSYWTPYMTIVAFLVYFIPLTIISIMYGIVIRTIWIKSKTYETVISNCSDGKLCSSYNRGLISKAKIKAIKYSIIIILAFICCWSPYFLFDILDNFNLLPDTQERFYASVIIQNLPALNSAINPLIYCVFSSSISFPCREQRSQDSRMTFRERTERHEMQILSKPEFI
GCN5L2 inh: blocks human GCN5L2 histone acetyltransferase. Potency, µM (series often up to 58.9 µM), usual class: inhibitors. AID 504327. 390,000 tested, 0.21% active. GCN5L2 HAT assay, ThioGlo1 CoA-SH fluorescence
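GCN5L2 (20nM final) in 50mM HEPES, 0.1mM EDTA pH 7.5, 0.01% Tween-20 was preincubated 15 min at room temperature with compound, then given ThioGlo1 (50uM), H3(1-25) peptide (75uM) and acetyl-CoA (70uM); CoA-thiol fluorescence (Ex340/Em540) was read at 0 and 20 min.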
Large screens that a line does not name were inactive. Compounds with a hit are over-represented: about 3.6% of the library has one in this group of screens. Unless noted, calls follow the shape of the dose curve; as a rule, active = well fitted curve in the direction sought with a large enough effect; inconclusive = small, poorly fitted or top-dose-only effect, or another doubt; inactive = no such curve, though single readings can be large; an effect the other way counts as inactive or inconclusive.

COc1cccc2c1C(=O)c1c(O)c3c(c(O)c1C2=O)C[C@@](O)(C(=O)CO)C[C@@H]3OC1CC(N)C(O)C(C)O1 (some centres undefined)	none (no result: IMPase Li cell, Epigenetic reg, KDM4E inh, NPSR antagonist)
CC1CCC(NC(=O)c2ccc(/C=C3\Oc4ccccc4N(C)C3=O)cc2)CC1 (centres undefined)	KDM4E inh inconclusive
C=CCNC(=S)N/N=C(\C)c1ccccn1	Sfp inh 79µM, Epigenetic reg inconclusive, KDM4E inh 8.9µM
CCCOc1ccc(CN(C(=O)Cc2coc3ccc(CC)cc23)C2CCS(=O)(=O)C2)cc1 (centres undefined)	none (no result: IMPase Li cell, Sfp inh, KDM4E inh, NPSR antagonist)
CC1=CC(=O)C2=C(C)C[C@H](OC(=O)Cc3ccccc3)C3[C@H](OC(=O)[C@H]3C)C12 (some centres undefined)	none (no result: NPSR antagonist, GCN5L2 inh)
COc1ccc2c(c1)O[C@H](c1ccc3c(c1)OCO3)[C@@H](OC(=O)Nc1ccc(OC(F)F)cc1)C2=O	none (no result: NPSR antagonist, GCN5L2 inh)
CC(=O)c1ccc(N2CCN(C(=O)c3cc4ccc5cccnc5c4[nH]3)CC2)cc1	none (no result: IMPase Li cell, Sfp inh, KDM4E inh, NPSR antagonist)
CC(C)(C)c1cc(CCC(=O)NNC(=S)NC(=O)c2ccccc2)cc(C(C)(C)C)c1O	Sfp inh 56.2µM
O=C(O)c1ccccc1-c1c2cc(I)c(=O)c(I)c-2oc2c(I)c(O)c(I)cc12	Sfp inh inconclusive, GCN5L2 inh 11µM (no result: IMPase Li cell, Epigenetic reg, KDM4E inh, NPSR antagonist)
COC(=O)c1ccc(C2NC(=O)c3c(sc(C)c3C)N2)cc1 (centres undefined)	Sfp inh 16µM, KDM4E inh inconclusive, GCN5L2 inh inconclusive (no result: IMPase Li cell)
COC(=O)[C@@]1(Cc2ccc(OC)cc2)[C@@H]2C(=CC(=O)[C@H]2CC(=O)C(=O)N2CCCC2)CN1C(=O)c1ccccc1	none
Cc1ccc(-c2cc(C(=O)NCCN3CCOCC3)c3ccccc3n2)o1	GCN5L2 inh 13µM (no result: IMPase Li cell, Epigenetic reg, KDM4E inh, NPSR antagonist)
COC(=O)C(C(=O)OC)[C@@H](NC(=O)OCc1ccccc1)c1ccccc1	none (no result: NPSR antagonist, GCN5L2 inh)
COc1ccc(-n2c(-c3ccc(Cl)cc3)c[n+]3c2CCc2ccccc2-3)cc1	none
Cc1sc(-c2ccccn2)nc1OC(=O)c1ccc(F)cc1F	Sfp inh 16µM
C/C(=C\C[Si](C)(C)C)CC[C@H](O)C1=CCCCC1=O	none (no result: NPSR antagonist, GCN5L2 inh)
CCN1C=C(Cc2ccc(F)cc2)C2=C(C1)C(c1ccc(F)cc1)C(C#N)=C(N)O2 (centres undefined)	KDM4E inh inconclusive, NPSR antagonist 10µM
CCCC[C@@H]1C[C@H]1C(NC(=O)c1ccco1)c1ccccc1 (some centres undefined)	none (no result: NPSR antagonist, GCN5L2 inh)
O=C1NC(=O)/C(=C/c2ccc(N3CCOCC3)o2)N1	Sfp inh 31.6µM (no result: IMPase Li cell)
N#C/C(=C\c1ccco1)c1nc2ccccc2s1	none
COc1ccccc1NC(=O)COC(=O)/C=C/c1ccc2c(c1)OCO2	Sfp inh 79µM, KDM4E inh inconclusive
Cc1cc(Nc2cccc(F)c2)nc(NCc2ccccc2)n1	Sfp inh 56.2µM
Nc1scc2c(C(=O)N/N=C/c3ccc(Cl)cc3)nn(-c3ccccc3)c(=O)c12	Sfp inh 14µM, GCN5L2 inh inconclusive
Cc1sc2c(c1C)C(=O)NC(c1cccc(O)c1)N2 (centres undefined)	Sfp inh 40µM, NPSR antagonist inconclusive
O=C1S/C(=C/c2ccc(N3CCOCC3)o2)C(=O)N1Cc1c(F)cccc1Cl	Sfp inh 4.47µM, Epigenetic reg 2.51µM, NPSR antagonist inconclusive
CNc1nc(-c2ccccn2)nnc1-c1ccccc1	Sfp inh 63.1µM, KDM4E inh inconclusive
COc1cccc(Nc2ncc3nc(-c4ccccc4)c(=O)n(Cc4cccs4)c3n2)c1	none (no result: Epigenetic reg, KDM4E inh, NPSR antagonist)
O=S1(=O)C2CC3OC2(CC3c2ccc(F)cc2)CN1Cc1ccc(Cl)cc1 (centres undefined)	none (no result: IMPase Li cell, Epigenetic reg, KDM4E inh, NPSR antagonist, GCN5L2 inh)
Cc1ccc(N=CC2=C(O)CC(c3ccco3)CC2=O)cc1 (centres undefined)	none
COc1ccc(NC(=O)/C(Cl)=C(/Cl)S(=O)(=O)Cc2ccccc2)cn1	NPSR antagonist 5µM
OC[C@@H]1[C@@H](c2ccc(F)cc2)C(c2ccc(F)cc2)=NN1c1ccccc1	none (no result: KDM4E inh, NPSR antagonist)
Cc1cccc(C)c1NC(=S)NCCc1ccc(O)c(O)c1	Sfp inh 50.1µM
Cc1ccc(-c2cc(C(=O)Nc3ccccn3)c3ccccc3n2)o1	Sfp inh 22µM, KDM4E inh inconclusive
O=C(O)c1cc(-c2ccc(/C=C3\NC(=O)N(c4ccccc4)C3=O)o2)ccc1Cl	Sfp inh 79µM, KDM4E inh inconclusive, GCN5L2 inh inconclusive (no result: IMPase Li cell)
C/C=C/C(=O)[C@@H](C)[C@@H](/C=C/C[Si](C)(C)C)c1ccccc1	none (no result: IMPase Li cell, Epigenetic reg, KDM4E inh, NPSR antagonist, GCN5L2 inh)
Oc1ccccc1/C=N/NC(=S)NCCc1ccccc1	GCN5L2 inh inconclusive (no result: IMPase Li cell, Epigenetic reg, KDM4E inh, NPSR antagonist)
Cc1ccc(C(=O)NNC(=O)CCC(=O)Nc2cccc(Cl)c2C)cc1	Sfp inh 79µM

Bioassay records (PubChem BioAssay)
